About 83,000 compounds went through this panel and 20% of them were active in at least one assay; those are over-represented in the sample as a whole.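 Note: values are percent growth. 100 is the growth of untreated cells, values between 100 and 0 indicate rising inhibition; between -100 and 0 indicates cell death.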 Activity calls are given as the source filed them. The calls were made as follows: active = growth percent below 10; inactive = the rest.
Tests used:
Assay in all cases: NCI-60 one-dose screen, 48 h (100 = growth as untreated, 0 = no growth, -100 = all killed)
Conditions in all cases: 10 µM unless noted
[1] = test system: DU-145 prostate
[2] = test system: K-562 leukemia
[3] = test system: MALME-3M melanoma
[4] = test system: MDA-MB-231 breast
[5] = test system: RXF 393 renal
[6] = test system: SF-268 CNS
[7] = test system: SF-295 CNS
[8] = test system: SF-539 CNS
[9] = test system: UACC-257 melanoma
[10] = test system: M14 melanoma
[11] = test system: HCT-15 colon
[12] = test system: HT29 colon
[13] = test system: SNB-75 CNS
[14] = test system: SNB-19 CNS
[15] = test system: U251 CNS
[16] = test system: PC-3 prostate
[17] = test system: SK-MEL-5 melanoma
[18] = test system: UACC-62 melanoma
[19] = test system: LOX IMVI melanoma
[20] = test system: SK-MEL-28 melanoma

Measured: growth

Cc1ccc(/C=C/C(=O)c2cccc(OCCCOc3cccc(C(=O)/C=C/c4ccc(C)cc4)c3)c2)cc1
inactive: [1] 88.9% | [2] 52.9% | [3] 98.8% | [4] 86.8% | [5] 85.7% | [6] 79.6% | [7] 77.4% | [8] 83.8% | [9] 96.4% | [10] 73.4% | [11] 64.4% | [12] 51.5% | [13] 70.2% | [14] 77.2% | [15] 41% | [16] 72.2% | [17] 90.2% | [18] 62.9% | [19] 25.5%

CN(C)S(=O)(=O)Oc1ccc(-c2sc3cc(OS(=O)(=O)N(C)C)ccc3c2C(=O)c2ccc(OCCN3CCCCC3)cc2)cc1
inactive: [1] 63.4% | [3] 17.7% | [4] 77.5% | [5] 26.8% | [6] 42.1% | [7] 48.6% | [8] 52.2% | [11] 34.2% | [13] 61.5% | [14] 58.2% | [15] 18.6% | [16] 53.6% | [17] 67.5% | [18] 47.3% | [19] 32.7% | [20] 57.2%
active: [2] -8.94% | [9] -17.5% | [10] 2.03% | [12] 8.75%

CC(=O)O[C@H]1C[C@@H]2C(C)(C)C(=O)CC[C@@]2(C)c2ccc(C(C)C)cc21
inactive: [1] 102% | [2] 104% | [3] 109% | [4] 104% | [5] 121% | [6] 95.8% | [7] 100% | [8] 110% | [9] 107% | [10] 104% | [11] 105% | [12] 111% | [13] 100% | [14] 102% | [15] 97.7% | [16] 100% | [17] 103% | [18] 101% | [19] 105%

O=C(O)[C@@H](Cc1ccc2ccccc2c1)NC(=O)n1c2ccccc2c2ccccc21
active: [8] 1.16% | [10] 4.26% | [12] 4.59% | [17] 3.91%
inactive: [1] 19.4% | [2] 11.6% | [3] 22% | [4] 15.6% | [5] 14.6% | [6] 42.5% | [7] 11.6% | [9] 57.7% | [11] 21.1% | [13] 20.1% | [14] 25.4% | [15] 14.8% | [16] 26.7% | [18] 18.3% | [19] 35.9%

O=C(O)c1ccc(-c2ccc(/C=N/Nc3nc(Nc4ccccc4)nc(N4CCCCC4)n3)o2)cc1
inactive: [1] 66.7% | [2] 67.5% | [3] 59% | [4] 96.5% | [5] 65.4% | [6] 71.7% | [8] 75.2% | [9] 93.9% | [10] 83.1% | [11] 55.3% | [12] 63.4% | [13] 65.7% | [14] 61% | [15] 43.2% | [16] 65.6% | [17] 71.5% | [18] 67.6% | [19] 68.6%
active: [7] -21.9%

N=c1c(S(=O)(=O)c2ccccc2)cc2c(=O)n3ccccc3nc2n1CC1CCCO1 (centres undefined)
inactive: [1] 110% | [2] 113% | [3] 118% | [4] 97.9% | [5] 113% | [6] 100% | [7] 112% | [8] 95.6% | [9] 109% | [10] 104% | [11] 119% | [12] 120% | [13] 73.9% | [14] 103% | [15] 108% | [16] 95.3% | [17] 99.7% | [18] 99.8% | [19] 98.7%

CCN1C2CCC1/C(=C\c1ccc(F)cc1)C(=O)/C2=C/c1ccc(F)cc1
active: [1] 9.04%
inactive: [2] 20.5% | [3] 55.7% | [4] 62.5% | [5] 57.9% | [6] 38.4% | [7] 36.3% | [8] 51.8% | [9] 50.8% | [10] 35.9% | [11] 30.4% | [12] 23.7% | [13] 40.6% | [14] 51% | [15] 21.2% | [16] 38.5% | [17] 48.2% | [18] 35.7% | [19] 19.7%

COc1cccc(C(=O)NNc2nc(Cl)nc(Cl)n2)c1
inactive: [1] 105% | [2] 96.7% | [3] 100% | [4] 104% | [5] 109% | [6] 103% | [7] 101% | [8] 100% | [9] 102% | [10] 102% | [11] 98.2% | [12] 98.8% | [13] 87.4% | [14] 93% | [15] 99.2% | [16] 97.4% | [17] 96.1% | [18] 101% | [19] 97% | [20] 105%

Cc1nc2ccccc2c(/C=C/c2ccccc2)c1C(=O)/C=C/c1ccccc1
active: [2] 9.41% | [8] 8.18% | [9] 9.71% | [11] 1.8% | [12] 6.72% | [15] -25.3% | [19] -64.1%
inactive: [1] 12.6% | [3] 37.5% | [4] 29.8% | [5] 21.1% | [6] 40.2% | [7] 45.8% | [10] 22.5% | [13] 19.7% | [14] 47.7% | [16] 35.1% | [17] 45% | [18] 29.8% | [20] 24.2%

NC(=O)c1c(NC(=O)c2cccc(C(F)(F)F)c2)sc2c1CCC(=O)C2
active: [2] -2.81% | [3] -41% | [4] -45.5% | [5] -5.44% | [7] -12.9% | [8] -78.1% | [9] -6.24% | [10] -54% | [11] -21.2% | [12] 3.32% | [13] -75.9% | [15] 7.56% | [16] -29.8% | [17] -56.3% | [18] -45.4% | [19] 5.08%
inactive: [1] 29.2% | [6] 19% | [14] 11.6% | [20] 20.7%

O=C(CC(=O)Nc1cccc(C(=O)O)c1)Nc1cccc(C(=O)O)c1
inactive: [1] 121% | [2] 111% | [3] 104% | [4] 104% | [5] 111% | [6] 104% | [7] 106% | [8] 90.5% | [9] 97.7% | [10] 96.6% | [11] 106% | [12] 97.6% | [13] 73.3% | [14] 102% | [15] 104% | [16] 92.5% | [17] 100% | [18] 94.6% | [19] 103% | [20] 100%

COc1ccc(CNc2c3ccccc3nc3ccccc23)c(OC)c1
inactive: [1] 49.4% | [2] 13.2% | [3] 67% | [4] 43.6% | [5] 33.4% | [6] 65.7% | [7] 36.3% | [8] 14.6% | [9] 74.6% | [10] 43.8% | [11] 26% | [12] 13.8% | [13] 64.5% | [14] 33.5% | [15] 41.8% | [16] 47.1% | [17] 70.3% | [18] 54.5% | [19] 17.7% | [20] 69.3%

O=C(C1=Cc2cc3ccccc3n2Cc2cnnn21)c1ccc(O)cc1
inactive: [1] 89.9% | [2] 11% | [3] 57.8% | [4] 75.5% | [5] 59% | [6] 71.9% | [7] 56.9% | [8] 61.5% | [9] 84% | [10] 24.9% | [11] 37.3% | [12] 27.3% | [13] 31% | [14] 63.2% | [15] 53.5% | [16] 62.4% | [17] 54.2% | [18] 32.9% | [19] 50.6% | [20] 66.8%

CCOC(=O)c1cnc2c(N=Nc3ccc(OC)cc3)c(N)nn2c1N
inactive: [1] 102% | [2] 107% | [3] 106% | [4] 101% | [5] 113% | [6] 94.2% | [7] 102% | [8] 110% | [9] 103% | [10] 110% | [11] 102% | [12] 99.3% | [13] 106% | [14] 98.6% | [15] 105% | [16] 98.7% | [17] 96.2% | [18] 97.3% | [19] 110% | [20] 114%

O=C1/C(=C/c2ccccn2)NC(=S)N1c1ccccc1Cl
active: [5] -7.86%
inactive: [1] 54.1% | [2] 39.7% | [3] 67.7% | [4] 36.4% | [6] 83.5% | [7] 55.9% | [8] 67.3% | [9] 74.5% | [10] 42.3% | [11] 38.2% | [12] 71.1% | [13] 82% | [14] 58.6% | [15] 34.6% | [16] 52.2% | [17] 57.9% | [18] 66.7% | [19] 12.1% | [20] 74%

Cc1ccc(C(=O)Nc2cccc(C#Cc3cccc4[nH]nc(N)c34)c2)cc1C(F)(F)F
inactive: [1] 78.4% | [4] 55.4% | [5] 41.2% | [6] 60.8% | [7] 78.1% | [9] 68% | [10] 21.6% | [11] 48.9% | [12] 27.3% | [13] 88.4% | [14] 113% | [15] 81.5% | [16] 69.8% | [17] 73.3% | [18] 41.1% | [19] 25.4% | [20] 41.7%
active: [2] 6.95% | [3] 6.04% | [8] 8.47%
